{"source": "PubChem BioAssay AID1259422", "about": "(The Scripps Research Institute Molecular Screening Center, 2018)", "note": "In all, about 640,000 compounds went through this assay and about 9,300 (1.5%) were called active. What follows is part of a selection rich in actives, with near analogues and random picks from the rest. A number with no mark means an inactive call. Cut-off read from the data, not from the text of the source: active = inhibition above about 32%; inactive = the rest."}
{"test": "TEAD-YAP interaction inhibition, primary screen, TEAD-YAP interaction inhibitor project, luminescence, HEK-TIYL cells (AID 1259422);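 note: 0% = median of test compound wells and 100% = reference inhibitor wells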", "settings": "TEAD-Gal4/YAP UAS-luciferase luminescence, at 9.12 µM, stronger effect = higher value"}
{"smiles": "COc1cc(C(=O)Nc2ccc3nc(N4CCN(c5ncccn5)CC4)cc(C)c3c2)cc(OC)c1OC", "inhibition": "22.2%"}
{"smiles": "Cc1c(/C=N\\NC(=O)c2cc3ccccc3o2)c2ccccc2n1C", "inhibition": "49.3% (active)"}
{"smiles": "Cc1ccc(OCC(=O)Nc2nc(-c3ccccc3)cs2)c(Br)c1", "inhibition": "5.91%"}
{"smiles": "Cc1cccc(C(=O)Nc2ccc(C(=O)N/N=C/c3ccc(O)cc3)cc2)c1", "inhibition": "-12.2%"}
{"smiles": "CCCn1c(SCC(=O)Nc2nc(C)cs2)nnc1-c1ccccn1", "inhibition": "12.5%"}
{"smiles": "CCOC(=O)C1=C(C)NC(=S)NC1c1cc(OC)ccc1Br", "note": "(stereo not given)", "inhibition": "-4.97%"}
{"smiles": "Nc1nc(NCc2cccnc2)nc2c1ncn2-c1ccsc1", "inhibition": "-5.56%"}
{"smiles": "COc1ccc(C2CC(=O)NC3=C2C(=O)CC(c2ccccc2Cl)C3)cc1", "note": "(stereo not given)", "inhibition": "6.64%"}
{"smiles": "N#CC1=C(N)Oc2n[nH]c(-c3ccc(Cl)cc3)c2C1c1ccc2c(c1)OCO2", "note": "(stereo not given)", "inhibition": "12.5%"}
{"smiles": "COc1ccc(-c2cc(NC3CC3)nc(N)n2)cn1", "inhibition": "-43.5%"}
{"smiles": "O=C(Cn1cc([N+](=O)[O-])cn1)Nc1ccc(-c2noc(-c3ccccc3F)n2)cc1", "inhibition": "-22%"}
{"smiles": "COc1ccc(C2C=C(c3ccc(OC(F)F)cc3)Nc3ncnn32)cc1", "note": "(stereo not given)", "inhibition": "-77.6%"}
{"smiles": "O=C(CSc1nc(=O)[nH]c2c1CCC2)N1CCCCCC1", "inhibition": "1.26%"}
{"smiles": "N#Cc1c(NC(=O)c2cc([N+](=O)[O-])ccc2Cl)sc2c1CCC2", "inhibition": "32.6% (active)"}
{"smiles": "CCCCOc1ccccc1C1C(C(=O)OCCOCC)=C(C)NC2=C1C(=O)CC(C)(C)C2", "note": "(stereo not given)", "inhibition": "-1.41%"}
{"smiles": "C=CCN(C)C(=O)c1c(C)nc2ccccn12", "inhibition": "-6.06%"}
{"smiles": "CC12CC3(C)CC(O)(C1)CC(C(=O)c1ccccc1)(C2)C3", "inhibition": "-1.77%"}
{"smiles": "O=c1c(-c2ccon2)coc2cc(O)ccc12", "inhibition": "-4%"}
{"smiles": "Cc1cc(/C=C2/C(=N)N3C=CSC3=NC2=O)c(C)n1-c1ccccc1F", "inhibition": "86.4% (active)"}
{"smiles": "CCC(CO)Nc1ccc2ncc(-c3cccc(F)c3)n2n1", "note": "(stereo not given)", "inhibition": "5.85%"}
{"smiles": "CNC(=O)c1ccccc1Nc1cc(NC(=O)Cc2ccc([N+](=O)[O-])cc2)ncc1C(F)(F)F", "inhibition": "78.8% (active)"}
{"smiles": "CCC1CCCCN1C(=O)c1sc2ncnc(N3CCN(c4ccc(OC)cc4)CC3)c2c1C", "note": "(stereo not given)", "inhibition": "7.77%"}
{"smiles": "CCOC(=O)c1ccc(NC(=O)COc2c(Br)cc(C=O)cc2OC)cc1", "inhibition": "-2.35%"}
{"smiles": "O=C(Nc1cccc(O)c1)c1cncc(Br)c1", "inhibition": "-19.1%"}
{"smiles": "COc1cccc(C(=O)Nc2nc(-c3ccc(C)c(C)c3)cs2)c1OC", "inhibition": "-6.84%"}
{"smiles": "O=C1c2ccccc2OCCN1Cc1ccc(F)cc1", "inhibition": "-3.96%"}
{"smiles": "O=C(NCCc1ccsc1)c1ccccc1Cl", "inhibition": "46.4% (active)"}
{"smiles": "C=CCc1ccc(OCCN2CC(C)OC(C)C2)c(OC)c1", "note": "(stereo not given)", "inhibition": "-7.73%"}
{"smiles": "COc1cc(/C=C2/SC(=S)N(CC(=O)O)C2=O)cc2c1OCO2", "inhibition": "2.97%"}
{"smiles": "CC(=O)c1ccc(NC(=O)/C=C/c2cccc([N+](=O)[O-])c2)cc1", "inhibition": "-22.5%"}
{"smiles": "c1cc(-c2ocnc2-c2ncco2)cc(Nc2ccc(N3CCOCC3)cc2)n1", "inhibition": "38.6% (active)"}
{"smiles": "Cc1[nH]c2ccccc2c1/C=N/NC(=O)/C(=C/c1ccccc1O)NC(=O)c1ccccc1", "inhibition": "83% (active)"}
{"smiles": "COc1ccc(OC)c(NC(=O)CN2CCC(n3c(C)nc4cc(F)ccc43)CC2)c1", "inhibition": "-30.9%"}
{"smiles": "Cc1ccc(-c2cc(C(=O)OCC(C)C)c3cccc(C)c3n2)cc1", "inhibition": "3.59%"}
{"smiles": "COC(=O)N/N=C\\c1ccc(-c2cccc(Cl)c2)o1", "inhibition": "-22.7%"}
{"smiles": "CCc1ccc(OCC(=O)Nc2nc(C)c(C)s2)c(Br)c1", "inhibition": "77.7% (active)"}
{"smiles": "Cc1nc(NC(=O)/C=C/c2cccc([N+](=O)[O-])c2)sc1C(=O)N(C)C", "inhibition": "-12.3%"}
{"smiles": "COc1ccccc1N1CCN(C(=O)CSc2nc3ccsc3c(=O)n2-c2ccccc2)CC1", "inhibition": "1.01%"}
{"smiles": "CC(C)(C)c1ccc(C(=O)NNC(=O)C(=O)NCc2ccccc2)cc1", "inhibition": "-5.07%"}
{"smiles": "CCOc1cc(CN2CCC(C(=O)NCCc3ccccc3)CC2)ccc1O", "inhibition": "-8.29%"}
{"smiles": "CCNc1nc(Nc2cc(OC)c(OC)c(OC)c2)c2ncn(-c3ccsc3)c2n1", "inhibition": "48.6% (active)"}
{"smiles": "Cc1nc2ccc(C(=O)OCC(=O)c3ccc([N+](=O)[O-])cc3)cc2nc1C", "inhibition": "3.04%"}
{"smiles": "CCc1ccc(NC(=O)CSC2=C(C#N)C(c3ccco3)C(C(=O)Nc3ccc(Cl)cc3)=C(C)N2)cc1", "note": "(stereo not given)", "inhibition": "26.3%"}
{"smiles": "COc1cccc(C(=O)NC(=S)Nc2cccc(C(=O)O)c2)c1", "inhibition": "30.7%"}
{"smiles": "COc1ccccc1N1CCN(C(=O)CSc2nc3ccsc3c(=O)n2CCc2ccccc2)CC1", "inhibition": "43.9% (active)"}
